hcDAF-12 act: H. contortus DAF-12 nuclear receptor activators, primary screen, cell-based, luminescence, HEK293, lit1-tk-luc reporter; HEK293 hcDAF-12 lit1-tk-luc reporter; 0% DMSO, 100% Δ7-dafachronic acid; activation, % at 6.8 µM; 370,000 compounds, 1.4% hits; AID 652067, 2013;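 active means activation above the mean of all tested compounds plus 3 SD, cut at about 5.5% in these data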
DAX1 inh-1: DAX1 (NR0B1) inhibitors on StAR promoter, primary screen, cell-based, luminescence, SF-1 (NR5A1), full-length DAX-1; HEK293T StAR-luciferase reporter, SF-1/DAX-1 repression relief; inhibition, % at 6.8 µM; 370,000 compounds, 1.1% hits;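 active means inhibition above the mean over all tested compounds plus 3 SD, cut at about 3.6% in these data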;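 further: higher inhibition means more luminescence from relief of DAX-1 repression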
DAX1 inh-2: DAX1 (NR0B1) inhibitors, primary screen, cell-based, HEK293, Gal4-DAX1, luciferase luminescence | inhibition, % at 6.75 µM | HEK293 Gal4-DAX1 luciferase reporter | 340,000 compounds, 0.99% hits;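 active means inhibition above the mean over all tested compounds plus 3 SD, cut at about 4.2% in these data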;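 further: inhibition shows as a rise in luminescence from relieved DAX1 repression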
Target sequence (P51843 207-470 limits assumed): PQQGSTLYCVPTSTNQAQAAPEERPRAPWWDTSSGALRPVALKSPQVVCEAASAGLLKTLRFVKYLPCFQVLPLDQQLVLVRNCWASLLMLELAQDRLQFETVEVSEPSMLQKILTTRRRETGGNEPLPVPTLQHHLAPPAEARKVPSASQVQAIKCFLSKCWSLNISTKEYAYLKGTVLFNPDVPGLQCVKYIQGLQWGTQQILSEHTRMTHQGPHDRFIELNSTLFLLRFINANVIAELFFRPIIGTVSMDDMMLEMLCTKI
ssDAF12 agonist: S. stercoralis DAF-12 nuclear receptor activators, primary screen, cell-based, luminescence, HEK293, GRIP1 co-expression, lit1-tk-luc. Nuclear hormone receptor DAF-12 (Strongyloides stercoralis). HEK293 ssDAF-12/GRIP1 lit1-tk-luc reporter; % of 3 µM dafachronic acid response. activation, % at 6.8 µM. 370,000 compounds, 1% hits. AID 652126, 2013;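 active means activation above the mean over all tested compounds plus 3 SD, cut at about 0.9% in these data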
hgDAF-12 ag: H. glycines DAF-12 receptor agonists, primary screen, cell-based, luminescence, HEK293, GAL4 fusion, UAS-luciferase; 370,000 compounds, 1.8% hits; activation, % at 6.8 µM; HEK293 GAL4-hgDAF12 UAS-luciferase reporter, agonist luminescence; normalized to butyrate control; Nuclear hormone receptor DAF-12 (Heterodera glycines), GAL4 fusion;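 active means activation above a cutoff set at the mean of all screened compounds plus 3 SD, cut at about 10% in these data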
Of the large screens only hits and unclear results are named; the others gave an inactive call. Shown are actives, neighbours in structure and some others; about 4.1% of the full set was active somewhere.

CSc1ccccc1NC(=O)COC(=O)c1c[nH]c(=O)[nH]c1=O	DAX1 inh-2 5.5
O=C(/C=C/Nc1ccc(F)c(F)c1)c1ccc(Br)cc1	hgDAF-12 ag 12
CC(=O)c1c(C)[nH]c(C(=O)Nc2ccc(S(=O)(=O)N(C)C)cc2)c1C	none
C/C(=N/O)c1cccc(N2Cc3ccccc3C2)c1	none
COc1ccc(/C=C2\SC(=S)N(N3C(=O)CCC3=O)C2=O)cc1O	DAX1 inh-2 4.4
Cc1ccccc1C(=O)N(C)[C@H]1C[C@H]2c3[nH]c4c(-c5ccccc5)cccc4c3CCN2C(=O)[C@H]1[C@H](C)O	none (no result: DAX1 inh-2)
O=C(CN1C(=O)C2CCCCC2C1=O)OCn1nnc2ccccc2c1=O (stereo not given)	DAX1 inh-2 6.4
COC(=O)C1CN(C2CC2)CCS(=O)(=O)N1Cc1cn(Cc2ccc(Cl)cc2)nn1 (stereo not given)	none (no result: DAX1 inh-2)
COC(=O)c1ccc(/C=C/c2ccc3cccc(OC(C)=O)c3n2)cc1	hgDAF-12 ag 12
O=C(CC1SC(=Nc2ccccc2)N(CCO)C1=O)Nc1ccccc1 (stereo not given)	none
O=C(Nc1ccc(F)cc1)OCc1cn(Cc2cccc(C(F)(F)F)c2)nn1	none (no result: DAX1 inh-2)
Clc1ccc(-c2cc(CSc3ccccc3)on2)cc1	hgDAF-12 ag 13
Cc1ccc(CCNC(=O)C2CCN(S(=O)(=O)c3ccc4c(c3)CCC(=O)N4)CC2)cc1	none
COc1ccccc1N1CCN(S(=O)(=O)c2ccc3c(c2)CCC(=O)N3)CC1	none (no result: DAX1 inh-2)
c1ccc(-c2noc(CC3CCCCC3)n2)nc1	DAX1 inh-1 3.9, hgDAF-12 ag 12.4
O=c1[nH]c2ccccc2c2ccc(Cl)cc12	none
Cc1ccccc1NC(=O)OCCCN1C(=O)CCC12CCC(C)CC2 (stereo not given)	none (no result: DAX1 inh-2)
O=C(Nc1cccc2ccccc12)c1ccc(F)cc1	none
COC(=O)C[C@H]1CC[C@H]2[C@H](COc3ccc(NC(=O)c4ccccc4F)cc3C(=O)N2C)O1	none (no result: DAX1 inh-2)
COc1cc(Cl)c(C)cc1NC(C)C(=O)Nc1cc(C(F)(F)F)ccc1N1CCOCC1 (stereo not given)	none
Cc1cccc(N2Cc3ccc(Br)cc3C2)c1	hcDAF-12 act 6.5
COC(=O)c1cccc(NC(=O)CSc2nnc(COc3ccc(C#N)cc3)n2-c2ccccc2)c1	DAX1 inh-2 5.1
COc1ccc(C(=O)CC(=O)C(=O)Nc2cc(C)ccc2C)cc1	none
C/C(=N\NC(=O)c1ccoc1C)c1ccc(Cl)s1	none
O=C(NCC(O)c1ccccc1)c1ccccc1 (stereo not given)	DAX1 inh-2 4.3
CCOC(=O)OCC(=O)C1(O)CCC2C3CCC4=CC(=O)CCC4(C)C3C(O)CC21C (stereo not given)	none
O=C(O)c1ccc(N=NN2CCCCCC2)cc1	hgDAF-12 ag 11
CNC(=O)c1ccc(-c2cc3onc(-c4ccccc4)c3c(=O)n2C)cc1	none
Clc1ccc(-c2csc(N/N=C/c3ccco3)n2)cc1	DAX1 inh-2 6.2
O=C(Cc1ccc(F)cc1)N/N=C/c1ccc(-c2ccc(Cl)c(C(=O)O)c2)o1	none
COc1cccc(Cn2cc(COC(=O)N(C)Cc3ccccc3)nn2)c1	none (no result: DAX1 inh-2)
O=C(O)c1cc(-c2ccc3c(c2)OCO3)nc2ccc(Cl)cc12	hcDAF-12 act 5.8
C=CCCC[C@H]1OC(=O)[C@H](C)NC(=O)[C@H](C(C)C)NC(=O)[C@@H]2CCCN2C(=O)[C@H](Cc2ccccc2)OC(=O)[C@@H](C(C)C)N(C)C(=O)[C@H](C(C)C)NC(=O)C1(C)C	none (no result: DAX1 inh-2)
O=C(CSc1nc2nc(-c3cccs3)cc(C(F)(F)F)c2c(=O)[nH]1)C(F)(F)F	hgDAF-12 ag 13
CCCCCC(=O)NC1CCCCN(Cc2ccccc2C)C1=O (stereo not given)	none (no result: DAX1 inh-2)
COc1ccccc1NC(=O)/C=C\c1ccco1	hcDAF-12 act 5.6
CCN1C[C@@H]2[C@@H]3C(=O)N(Cc4ccccc4)C(=O)[C@@H]3[C@](CC)(C1=O)N2C(=O)c1ccc(Cl)cc1	none (no result: DAX1 inh-2)
COc1cc(CNCCc2ccccc2)cc(Br)c1OCC(=O)Nc1ccccc1C	DAX1 inh-2 4.3
Cc1cccn2cc(-c3ccc(S(=O)(=O)N4CCCCC4)cc3)nc12	none
COCCNC(=O)c1cn(C)c2ccc(S(=O)(=O)N(C)C3CCCCC3)cc2c1=O	DAX1 inh-2 6.5
Cc1ccccc1-c1nnc(SCc2ccccc2F)o1	hcDAF-12 act 6.4, DAX1 inh-1 3.9, DAX1 inh-2 4.3, hgDAF-12 ag 13
O=S(=O)(c1cccs1)N1CCCc2nc(-c3ccc(F)cc3)ccc21	none (no result: DAX1 inh-2)
Cc1cccc(NC(=O)CN2C(=O)N/C(=C/c3cc(C)n(-c4ccncc4)c3C)C2=O)c1	none
COc1ccc(OCc2cc(C(=O)N[C@H]3CCCCNC3=O)no2)c(Cl)c1	DAX1 inh-1 3.6
O=C(Cc1ccccc1)Nc1ccc2c(c1)CCC2	none
Cc1ccc2[nH]c(CNC(=O)c3ccc(F)cc3)cc2c1	ssDAF12 agonist 1.0
c1ccc2sc(NC3=NCN(C4CCCCCC4)CN3)nc2c1	ssDAF12 agonist 1.5
CCCN(C(=O)c1nc2nc(C)cc(C)n2n1)c1c(N)n(Cc2ccccc2)c(=O)[nH]c1=O	DAX1 inh-1 3.8
CCCOc1ccc(-c2nnc(-c3cccs3)o2)cc1	hgDAF-12 ag 10
Cc1ccc(O)c(/C=N/NC(=O)c2[nH]ncc2Br)c1	hcDAF-12 act 6.2
Oc1ccc(N=Nc2c(O)ccc3ccccc23)cc1	none
Cc1ccc2nc(SCC(=O)c3ccc4c(c3)NC(=O)CO4)[nH]c2c1	hgDAF-12 ag 11.2
CCN(CC)CCOC(=O)c1ccc(NC(=O)CCCN2C(=O)/C(=C\c3cccs3)SC2=S)cc1	DAX1 inh-1 6.8
CCCCc1nc2cc(C(=O)N3CCC(OC)CC3)ccc2o1	none
O=c1cc(-c2ccsc2)oc2cc(-c3ccc4c(c3)OCO4)ccc12	DAX1 inh-2 4.7
Brc1ccc(-c2noc(CCc3ccccc3)n2)o1	hcDAF-12 act 6.1
COc1ccc(N/C=C/C(=O)c2ccccc2)cc1	DAX1 inh-1 4.4, ssDAF12 agonist 1.0, hgDAF-12 ag 12
CN(C)S(=O)(=O)c1cc(NC(=O)CN2CCc3ccccc32)ccc1Cl	ssDAF12 agonist 1.0
CC(Sc1nnc(C2CC2)n1-c1ccccc1)C(=O)N1CCCC1 (stereo not given)	hgDAF-12 ag 13
O=C(NCC1COCCO1)C1CCN(S(=O)(=O)c2cccc3ccccc23)CC1 (stereo not given)	none (no result: DAX1 inh-2)
CCCC1CCC2(CC1)CCC2OC(=S)Nc1ccccc1OC (stereo not given)	none (no result: DAX1 inh-1, DAX1 inh-2)
